Test results taken from PubChem BioAssay AID1159580 (chemical genetic matrix, 2015).
In all, about 5,500 compounds went through this assay and about 2,000 (36%) were called active. Inconclusive results (about 18%) are left out. Rule as the data show it: active = normalized growth mostly below about 0.91 (no sharp cut-off); inconclusive = no clear call, values can overlap the other calls; inactive = mostly above about 0.92. Some of the results follow.

Experiment: chemical genetic growth profiling, strain panel (AID 1159580);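 also: tested at 20 µM; growth read once vehicle control cultures reached saturation at 30 °C; 1 = growth at the plate median or of vehicle wells; lower values mean less growth of the strain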
Conditions: growth OD

Measured: normalized growth

Cc1cc(=O)oc2cc(O)c(O)cc12
inactive: S. cerevisiae deletion strains, locus YJR043C, strain POL32, active compounds read low 0.964 | S. cerevisiae deletion strains, locus YJR066W, strain TOR1, active compounds read low 0.913 | S. cerevisiae deletion strains, locus YKL009W, strain mrt4, active compounds read low 0.922 | S. cerevisiae deletion strains, locus YKL068W, active compounds read low 1.01 | S. cerevisiae deletion strains, locus YKL085W, strain MDH1 (second series), active compounds read low 1.02 | S. cerevisiae deletion strains, locus YKL085W, strain MDH1, active compounds read low 1.02 | S. cerevisiae deletion strains, locus YKL160W, strain elf1, active compounds read low 1 | S. cerevisiae deletion strains, locus YKL190W, strain CNB1, active compounds read low 1.01 | S. cerevisiae deletion strains, locus YKR001C, strain vps1, active compounds read low 0.934 | S. cerevisiae deletion strains, locus YKR026C, strain gcn3, active compounds read low 0.994 | S. cerevisiae deletion strains, locus YKR091W, strain srl3, active compounds read low 0.981 | S. cerevisiae deletion strains, locus YLL001W, strain dnm1, active compounds read low 0.995 | S. cerevisiae deletion strains, locus YLL026W, active compounds read low 0.989 | S. cerevisiae deletion strains, locus YLL041C, strain sdh2, active compounds read low 0.986 | S. cerevisiae deletion strains, locus YLR027C, strain aat2, active compounds read low 0.976 | S. cerevisiae deletion strains, locus YLR039C, strain RIC1, active compounds read low 0.945 | S. cerevisiae deletion strains, locus YLR058C, strain SHM2, active compounds read low 0.99 | S. cerevisiae deletion strains, locus YLR102C, strain apc9, active compounds read low 1.01 | S. cerevisiae deletion strains, locus YLR113W, strain HOG1, active compounds read low 0.954 | S. cerevisiae deletion strains, locus YLR221C, strain rsa3, active compounds read low 0.986 | S. cerevisiae deletion strains, locus YLR258W, strain gsy2, active compounds read low 1 | S. cerevisiae deletion strains, locus YLR262C, strain YPT6 (second series), active compounds read low 0.962 | S. cerevisiae deletion strains, locus YLR262C, strain YPT6, active compounds read low 1.01 | S. cerevisiae deletion strains, locus YLR268W, strain sec22, active compounds read low 0.983 | S. cerevisiae deletion strains, locus YLR320W, strain mms22, active compounds read low 0.987 | S. cerevisiae deletion strains, locus YLR330W, strain CHS5, active compounds read low 1 | S. cerevisiae deletion strains, locus YLR342W, strain FKS1 (second series), active compounds read low 0.992 | S. cerevisiae deletion strains, locus YLR342W, strain FKS1, active compounds read low 1.01 | S. cerevisiae deletion strains, locus YLR357W, strain rsc2, active compounds read low 1.01 | S. cerevisiae deletion strains, locus YLR370C, strain arc18, active compounds read low 0.982 | S. cerevisiae deletion strains, locus YLR371W, strain rom2, active compounds read low 1 | S. cerevisiae deletion strains, locus YLR384C, strain iki3, active compounds read low 0.993 | S. cerevisiae deletion strains, locus YLR418C, strain cdc73, active compounds read low 0.939 | S. cerevisiae deletion strains, locus YML016C, strain PPZ1, active compounds read low 0.994 | S. cerevisiae deletion strains, locus YML032C, strain rad52, active compounds read low 0.965 | S. cerevisiae deletion strains, locus YML120C, strain ndi1, active compounds read low 1 | S. cerevisiae deletion strains, locus YML124C, strain tub3, active compounds read low 1.01 | S. cerevisiae deletion strains, locus YMR058W, strain fet3, active compounds read low 0.989 | S. cerevisiae deletion strains, locus YMR078C, strain ctf18, active compounds read low 1 | S. cerevisiae deletion strains, locus YMR125W, strain sto1, active compounds read low 1.04 | S. cerevisiae deletion strains, locus YMR129W, active compounds read low 1 | S. cerevisiae deletion strains, locus YMR205C, strain PFK2, active compounds read low 1.02 | S. cerevisiae deletion strains, locus YMR223W, strain ubp8, active compounds read low 0.951 | S. cerevisiae deletion strains, locus YMR231W, strain pep5, active compounds read low 0.998 | S. cerevisiae deletion strains, locus YMR307W, strain GAS1, active compounds read low 1.01 | S. cerevisiae deletion strains, locus YNL067W, strain RPL9B, active compounds read low 0.994 | S. cerevisiae deletion strains, locus YNL071W, strain lat1, active compounds read low 0.988 | S. cerevisiae deletion strains, locus YNL128W, strain TEP1, active compounds read low 1.01 | S. cerevisiae deletion strains, locus YNL183C, strain NPR1, active compounds read low 0.902 | S. cerevisiae deletion strains, locus YNL209W, strain ssb2, active compounds read low 1 | S. cerevisiae deletion strains, locus YNL233W, strain BNI4, active compounds read low 0.961 | S. cerevisiae deletion strains, locus YNL248C, strain rpa49, active compounds read low 0.941 | S. cerevisiae deletion strains, locus YNL250W, strain rad50, active compounds read low 1.02 | S. cerevisiae deletion strains, locus YNL271C, strain bni1, active compounds read low 0.993 | S. cerevisiae deletion strains, locus YNL298W, strain CLA4, active compounds read low 0.961 | S. cerevisiae deletion strains, locus YNL307C, strain MCK1, active compounds read low 0.989 | S. cerevisiae deletion strains, locus YNL322C, strain KRE1 (second series), active compounds read low 0.995 | S. cerevisiae deletion strains, locus YNR049C, strain mso1, active compounds read low 0.989 | S. cerevisiae deletion strains, locus YNR052C, strain pop2, active compounds read low 0.974 | S. cerevisiae deletion strains, locus YOL006C, strain TOP1, active compounds read low 0.805 | S. cerevisiae deletion strains, locus YOL012C, strain htz1 1.25 | S. cerevisiae deletion strains, locus YOL147C, strain pex11, active compounds read low 0.993 | S. cerevisiae deletion strains, locus YOR001W, strain rrp6, active compounds read low 0.967 | S. cerevisiae deletion strains, locus YOR061W, strain CKA2, active compounds read low 1 | S. cerevisiae deletion strains, locus YOR069W, strain VPS5, active compounds read low 1.01 | S. cerevisiae deletion strains, locus YOR070C, strain gyp1, active compounds read low 0.99 | S. cerevisiae deletion strains, locus YOR080W, strain dia2, active compounds read low 0.975 | S. cerevisiae deletion strains, locus YOR083W, strain WHI5, active compounds read low 0.978 | S. cerevisiae deletion strains, locus YOR106W, strain vam3, active compounds read low 0.993 | S. cerevisiae deletion strains, locus YOR136W, strain idh2, active compounds read low 1 | S. cerevisiae deletion strains, locus YOR144C, strain elg1, active compounds read low 1 | S. cerevisiae deletion strains, locus YOR184W, strain ser1, active compounds read low 0.88 | S. cerevisiae deletion strains, locus YOR231W, strain MKK1, active compounds read low 0.904 | S. cerevisiae deletion strains, locus YOR265W, strain rbl2, active compounds read low 0.989 | S. cerevisiae deletion strains, locus YOR270C, strain vph1, active compounds read low 0.893 | S. cerevisiae deletion strains, locus YOR290C, strain snf2, active compounds read low 0.937 | S. cerevisiae deletion strains, locus YOR316C, strain cot1, active compounds read low 1 | S. cerevisiae deletion strains, locus YPL051W, strain arl3, active compounds read low 0.987 | S. cerevisiae deletion strains, locus YPL078C, strain atp4, active compounds read low 0.992 | S. cerevisiae deletion strains, locus YPL106C, strain sse1, active compounds read low 0.978 | S. cerevisiae deletion strains, locus YPL240C, strain hsp82, active compounds read low 0.994 | S. cerevisiae deletion strains, locus YPL256C, strain CLN2, active compounds read low 0.936 | S. cerevisiae deletion strains, locus YPR119W, strain clb2, active compounds read low 1.01 | S. cerevisiae deletion strains, locus YPR141C, strain kar3, active compounds read low 1.02 | S. cerevisiae deletion strains, locus YPR163C, strain tif3, active compounds read low 1.02 | S. cerevisiae deletion strains, locus YPR167C, strain met16, active compounds read low 0.981 | S. cerevisiae deletion strains, strain wtn01, active compounds read low 0.988 | S. cerevisiae strains, strain wild type, active compounds read low 1.01
